{"source": "the supplement of paper PMC8728848", "binders": {"B1": {"name": "T7P4 (Tuber borchii) (protein)", "chain": "GSHIGPYMSFYASSEDVRTIEEGGRTWLVGRARRADGSWQDIKLDLDNIIGNRDGHLTWGEQNFTQSASDIRFNFEGSNVPVLRAKLRNAAGGEQESDLNLGERLTNNNGDLVFN"}}, "test_in_all_cases": "glycan array binding signal (z-score within array); higher = stronger binding", "settings_in_all_cases": "glycan notation: IUPAC condensed, linker removed", "key": {"[1]": {"biological_target": "Fuc(a1-2)Gal(b1-3)GalNAc(b1-3)Gal(b1-4)Glc", "outline": "(§1)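 From the Consortium for Functional Glycomics database, 3228 arrays were curated, keeping only those whose protein sequence was available. Binding is given as a within-array Z-score averaged across arrays sharing a protein sequence and across linkers. Negative Z-scores can be read as non-binding.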"}, "[2]": {"biological_target": "Fuc(a1-2)Gal(b1-3)GlcNAc(b1-3)Gal(b1-4)Glc", "outline": "as §1"}, "Fuc(a1-2)Gal(b1-4)GlcNAc": {"biological_target": "Fuc(a1-2)Gal(b1-4)GlcNAc", "outline": "as §1"}, "Gal(a1-3)Gal(b1-4)Glc": {"biological_target": "Gal(a1-3)Gal(b1-4)Glc", "outline": "as §1"}, "[3]": {"biological_target": "Gal(b1-3)GalNAc(b1-3)Gal(b1-4)Glc", "outline": "as §1"}, "[4]": {"biological_target": "Gal(b1-3)[Fuc(a1-4)]GlcNAc(b1-3)Gal(b1-4)GlcNAc", "outline": "as §1"}, "[5]": {"biological_target": "Gal(b1-3)[Neu5Ac(a2-6)]GalNAc", "outline": "as §1"}, "[6]": {"biological_target": "Gal(b1-3)[Neu5Ac(a2-6)]GlcNAc(a1-4)Gal(b1-4)Glc", "outline": "as §1"}, "[7]": {"biological_target": "Gal(b1-3)[Neu5Ac(a2-6)]GlcNAc(b1-6)Gal(b1-4)Glc", "outline": "as §1"}, "[8]": {"biological_target": "Gal(b1-3)[Neu5Ac(b2-6)]GalNAc", "outline": "as §1"}, "[9]": {"biological_target": "Gal(b1-4)GlcNAc(b1-3)Gal(b1-4)Glc", "outline": "as §1"}, "[10]": {"biological_target": "Gal(b1-4)GlcNAc(b1-6)GalNAc", "outline": "as §1"}, "Gal3S(b1-4)Glc": {"biological_target": "Gal3S(b1-4)Glc", "outline": "as §1"}, "Gal4S(b1-4)GlcNAc": {"biological_target": "Gal4S(b1-4)GlcNAc", "outline": "as §1"}, "GalNAc(a1-3)Gal": {"biological_target": "GalNAc(a1-3)Gal", "outline": "as §1"}, "[11]": {"biological_target": "GlcNAc(b1-2)Gal(b1-3)GlcNAc", "outline": "as §1"}, "[12]": {"biological_target": "Man(a1-2)Man(a1-3)[Man(a1-6)]Man(a1-6)[Man(a1-2)Man(a1-3)]Man(b1-4)GlcNAc(b1-4)GlcNAc", "outline": "as §1"}, "[13]": {"biological_target": "Man(a1-3)[Man(a1-6)]Man(a1-6)[Man(a1-2)Man(a1-3)]Man(b1-4)GlcNAc(b1-4)GlcNAc", "outline": "as §1"}, "[14]": {"biological_target": "Man(a1-3)[Man(a1-6)]Man(b1-4)GlcNAc(b1-4)GlcNAc", "outline": "as §1"}, "[15]": {"biological_target": "Neu5Ac(a2-3)Gal(b1-4)GlcNAc6S", "outline": "as §1"}, "[16]": {"biological_target": "Neu5Ac(a2-3)Gal6S(b1-4)GlcNAc", "outline": "as §1"}, "[17]": {"biological_target": "Neu5Ac(a2-8)Neu5Ac(a2-8)Neu5Ac(a2-8)Neu5Ac(a2-3)[GalNAc(b1-4)]Gal(b1-4)Glc", "outline": "as §1"}}, "note": "This is one part of a sample in which the strongest signals are shown more often than they occur.", "data": [{"binder": "B1", "values": [{"measurement": "glycan array binding signal (z-score)", "setting": "[1]", "value": 6.04}, {"measurement": "glycan array binding signal (z-score)", "setting": "[2]", "value": 5.88}, {"measurement": "glycan array binding signal (z-score)", "setting": "Fuc(a1-2)Gal(b1-4)GlcNAc", "value": -0.207}, {"measurement": "glycan array binding signal (z-score)", "setting": "Gal(a1-3)Gal(b1-4)Glc", "value": -0.222}, {"measurement": "glycan array binding signal (z-score)", "setting": "[3]", "value": 5.7}, {"measurement": "glycan array binding signal (z-score)", "setting": "[4]", "value": -0.207}, {"measurement": "glycan array binding signal (z-score)", "setting": "[5]", "value": -0.213}, {"measurement": "glycan array binding signal (z-score)", "setting": "[6]", "value": 5.89}, {"measurement": "glycan array binding signal (z-score)", "setting": "[7]", "value": 5.74}, {"measurement": "glycan array binding signal (z-score)", "setting": "[8]", "value": -0.16}, {"measurement": "glycan array binding signal (z-score)", "setting": "[9]", "value": 2.77}, {"measurement": "glycan array binding signal (z-score)", "setting": "[10]", "value": -0.221}, {"measurement": "glycan array binding signal (z-score)", "setting": "Gal3S(b1-4)Glc", "value": -0.008}, {"measurement": "glycan array binding signal (z-score)", "setting": "Gal4S(b1-4)GlcNAc", "value": -0.202}, {"measurement": "glycan array binding signal (z-score)", "setting": "GalNAc(a1-3)Gal", "value": -0.215}, {"measurement": "glycan array binding signal (z-score)", "setting": "[11]", "value": 0.204}, {"measurement": "glycan array binding signal (z-score)", "setting": "[12]", "value": -0.213}, {"measurement": "glycan array binding signal (z-score)", "setting": "[13]", "value": -0.223}, {"measurement": "glycan array binding signal (z-score)", "setting": "[14]", "value": -0.226}, {"measurement": "glycan array binding signal (z-score)", "setting": "[15]", "value": -0.208}, {"measurement": "glycan array binding signal (z-score)", "setting": "[16]", "value": -0.213}, {"measurement": "glycan array binding signal (z-score)", "setting": "[17]", "value": -0.223}]}]}
